# Measurements taken from the antibiotic and cytotoxicity screens of Wong et al. (2023).
# In all, about 39,000 compounds went through this assay and about 1,500 (3.8%) were called active. What follows is part of a selection rich in actives, with near analogues and random picks from the rest.
# Test system: HSkMC (human skeletal muscle cells)
# Test: cytotoxicity call (relative viability < 0.9)
# Conditions: 10 µM
row,SMILES,cytotoxicity call
1,C[C@@H]1CN([C@@H](C)CO)C(=O)c2cccc(NC(=O)Nc3ccccc3)c2O[C@@H]1CN(C)Cc1ccc(Cl)c(Cl)c1,inactive
2,Cc1ccccc1S(=O)(=O)N1C[C@H](O)COC[C@@H]2O[C@H](CC(=O)NCc3ccccc3Cl)CC[C@H]21,inactive
3,C[C@@H]1CN([C@H](C)CO)C(=O)Cc2cc(NC(=O)Nc3ccc(C(F)(F)F)cc3)ccc2O[C@@H]1CN(C)Cc1ccc(C(=O)O)cc1,inactive
4,O=C(N[C@H]1CCN(C(=O)c2cc(C(F)(F)F)cc(C(F)(F)F)c2)[C@H](Cc2ccc(Cl)cc2)C1)c1ccnc2ccccc12,active
5,C[C@@H]1CCCCO[C@@H](CN(C)C(=O)Nc2cccc3ccccc23)[C@H](C)CN([C@@H](C)CO)C(=O)c2cc(NC(=O)Nc3ccc(C(F)(F)F)cc3)ccc2O1,inactive
6,C[C@@H]1CCCCO[C@@H](CN(C)C(=O)NC2CCCCC2)[C@H](C)CN([C@@H](C)CO)C(=O)c2cc(NC(=O)Cc3ccccc3)ccc2O1,inactive
7,C[C@@H]1CN([C@H](C)CO)S(=O)(=O)c2ccc(/C=C/c3ccccc3)cc2O[C@@H]1CN(C)C(=O)Nc1cc(F)ccc1F,inactive
8,C[C@H](CO)N1C[C@H](C)[C@H](CN(C)CC2CCCCC2)Oc2ccc(NC(=O)Cn3cnnn3)cc2C1=O,inactive
9,C[C@H](CO)N1C[C@H](C)[C@@H](CN(C)S(=O)(=O)c2ccc(Cl)cc2)Oc2ccc(NC(=O)Cn3cnnn3)cc2CC1=O,inactive
10,Cn1nnnc1SCC(=O)Nc1ncccn1,inactive
11,C[C@H]1CN([C@@H](C)CO)C(=O)CCCn2nncc2CO[C@H]1CN(C)C(=O)CCCN(C)C,inactive
12,CN1CCN(C(=O)C[C@@H]2CC[C@@H]3[C@H](COc4ccc(NC(=O)C5CCCCC5)cc4C(=O)N3C)O2)CC1,inactive
13,C[C@H]1CN([C@@H](C)CO)C(=O)Cc2cc(NC(=O)Cc3ccccc3)ccc2O[C@H]1CN(C)Cc1ccc(C(F)(F)F)cc1,inactive
14,C[C@@H]1CN([C@H](C)CO)C(=O)c2cc(NS(=O)(=O)c3ccc(Cl)cc3)ccc2O[C@@H](C)CCCCO[C@H]1CN(C)Cc1ccc(Cl)c(Cl)c1,active
15,N=c1ccn2c(n1)O[C@H]1[C@H](O)[C@@H](CO)O[C@H]12,active
16,C[C@@H]1CCCCO[C@H](CN(C)Cc2ccccc2)[C@@H](C)CN([C@H](C)CO)C(=O)c2cc(NC(=O)Nc3ccc(C(F)(F)F)cc3)ccc2O1,active
17,O=C(C[C@H]1C[C@H]2c3cc(NC(=O)Nc4ccc(C(F)(F)F)cc4)ccc3O[C@H]2[C@@H](CO)O1)NCCc1ccccc1,inactive
18,COc1cccc(C#Cc2ccc([C@@H]3[C@H](CO)N4C(=O)CN(S(=O)(=O)c5ccccc5C)C[C@@H]34)cc2)c1,inactive
19,COc1ccc(CN(C)C[C@H]2OCCCC[C@@H](C)Oc3ccc(NC(=O)Nc4cccc5ccccc45)cc3C(=O)N([C@@H](C)CO)C[C@@H]2C)cc1,inactive
20,C[C@@H]1CO[C@]2(O[C@H]3C[C@H]4[C@H]5C[C@H](O[C@H]6O[C@@H](C)[C@@H](O)[C@@H](O[C@@H]7O[C@@H](C)[C@H](O)[C@@H](O)[C@H]7O)[C@@H]6O)[C@H]6C[C@@H](O)CC[C@]6(C)[C@@H]5CC[C@]4(C)[C@H]3[C@@H]2C)[C@@H](O)C1,inactive
21,C[C@@H]1CN([C@H](C)CO)C(=O)Cc2cc(NC(=O)CCCCCC(=O)Nc3ccccc3N)ccc2O[C@@H]1CN(C)Cc1ccc(Oc2ccccc2)cc1,active
22,Cc1noc(C)c1NC(=O)N(C)C[C@H]1Oc2c(NC(=O)Nc3ccc(C(F)(F)F)cc3)cccc2C(=O)N([C@H](C)CO)C[C@H]1C,inactive
23,COCOc1ccc2cc(Br)ccc2c1-c1c(OCOC)ccc2cc(Br)ccc12,active

row,SMILES,cytotoxicity call
1,O=C(C[C@@H]1CC[C@@H]2[C@H](COC[C@@H](O)CN2S(=O)(=O)c2ccccc2)O1)N[C@H]1CCN(Cc2ccccc2)C1,inactive
2,C[C@@H]1CN([C@H](C)CO)C(=O)c2cc(NC(=O)NC3CCCCC3)ccc2O[C@@H](C)CCCCO[C@@H]1CN(C)Cc1ccc(C(F)(F)F)cc1,inactive
3,Cn1cnc(CCNC(=O)C[C@H]2CC[C@H]3[C@@H](COC[C@H](O)CN3C(=O)Nc3ccc(C(F)(F)F)cc3)O2)c1,inactive
4,CN(C)CCOc1ccc(C(=C(CCCl)c2ccccc2)c2ccccc2)cc1.O=C(O)CC(O)(CC(=O)O)C(=O)O,active
5,CC1CCC2(OC1)OC1CC3C4CC=C5CC(O)CCC5(C)C4CCC3(C)C1C2C (stereo unspecified),inactive
6,C[C@H]1CN([C@@H](C)CO)C(=O)c2cc(NC(=O)Cn3cnnn3)ccc2O[C@@H]1CN(C)Cc1ccc(-c2ccccc2)cc1,inactive
7,CC(C)NC(=O)N(C)C[C@@H]1Oc2ccc(NC(=O)NC3CCCCC3)cc2C(=O)N([C@H](C)CO)C[C@@H]1C,inactive
8,CO[C@H]1O[C@H](CO)[C@@H](OC(=O)Nc2ccccc2-c2ccccc2)[C@H](OC(=O)Nc2ccccc2-c2ccccc2)[C@@H]1OC(=O)Nc1ccccc1-c1ccccc1,inactive
9,Cc1ccc(-c2cnc(-c3ccc(Br)cc3)o2)cc1,inactive
10,C[C@@H]1CCCCO[C@H](CN(C)Cc2ccc(Cl)c(Cl)c2)[C@H](C)CN([C@@H](C)CO)C(=O)c2cc(NC(=O)C3CCCCC3)ccc2O1,inactive
11,C[C@@H]1CN([C@@H](C)CO)C(=O)c2cc(NC(=O)NC3CCCCC3)ccc2O[C@@H](C)CCCCO[C@H]1CN(C)C(=O)c1ccncc1,inactive
12,COc1ccccc1[C@@H](NC(=O)C1CCN(CCOc2ccc(Cl)cc2Cl)CC1)c1ccccn1,inactive
13,COc1ccccc1CNC(=O)C[C@H]1C[C@@H]2c3cc(NC(=O)c4cccnc4)ccc3O[C@@H]2[C@H](CO)O1,inactive
14,C[C@H](CO)N1C[C@H](C)[C@H](CN(C)S(=O)(=O)c2cn(C)cn2)Oc2ccc(NC(=O)Cc3ccccc3)cc2C1=O,inactive
15,C[C@@H]1CCCCO[C@H](CN(C)Cc2ccc(C(F)(F)F)cc2)[C@@H](C)CN([C@@H](C)CO)C(=O)c2cc(NC(=O)Nc3ccc4c(c3)OCO4)ccc2O1,active
16,COc1ccc(NC(=O)Nc2ccc3c(c2)C(=O)N([C@H](C)CO)C[C@@H](C)[C@@H](CN(C)C(=O)Nc2cccc4ccccc24)O3)cc1,active
17,Cc1ccc(S(=O)(=O)NC2=NCN(CCN3CCOCC3)CN2)cc1,inactive
18,CO[C@@H]1CN(C)C(=O)c2ccc(NS(C)(=O)=O)cc2OC[C@H](C)N(C(=O)CN(C)C)C[C@@H]1C,inactive
19,c1nc(N2CCOCC2)nc(N2CCOCC2)n1,inactive
20,C[C@@H]1CN([C@@H](C)CO)C(=O)c2cccc(NC(=O)NC3CCCCC3)c2O[C@H]1CN(C)Cc1ccc(Cl)c(Cl)c1,inactive
21,C[C@@H]1CN([C@H](C)CO)C(=O)c2cc(NC(=O)Nc3ccc(C(F)(F)F)cc3)ccc2O[C@@H](C)CCCCO[C@H]1CN(C)Cc1ccccc1,active
22,COc1ccc([Si](C)(C)[C@H]2[C@H](CCO)O[C@@]3(C(=O)N(Cc4ccccc4)c4ccc(N5C(=O)c6cccc7cccc5c67)cc43)[C@@H]2C)cc1,inactive
23,C[C@H]1CN([C@@H](C)CO)C(=O)c2c(c3ccccc3n2C)-c2ccccc2CO[C@H]1CN(C)C(=O)c1cc(Cl)cc(Cl)c1,inactive
